PubChem BioAssay (NCATS)
Results filed as inconclusive are left out. Calls of active or inactive are those of the source. Calls follow the shape of the dose curve; as a rule, active = well fitted curve in the direction sought with a large enough effect; inconclusive = small, poorly fitted or top-dose-only effect, or another doubt; inactive = no such curve, though single readings can be large; an effect the other way counts as inactive or inconclusive.

Columns and labels:
[1] = qHTS of pediatric cancer cell lines to identify multiple opportunities for drug repurposing: Primary screen for TC32 cells (AID 1347089); also: nearly all actives have a fitted effect of over 60% in size
Summary of the method: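 Measured quantity: luminescence from CellTiter-Glo, reflecting metabolically active TC32 cells following 48 h of compound. Curves came straight from multi-point titrations, with 8 or 11 points in primary and 11 in confirmatory screening.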

[2] = qHTS of pediatric cancer cell lines to identify multiple opportunities for drug repurposing: Primary screen for DAOY cells (AID 1347090); also: nearly all actives have a fitted effect of over 55% in size
Summary of the method: (§1)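 Viability measured as metabolically active cells via CellTiter-Glo luminescence following 48 hours of compound exposure, 11-point dilutions in confirmatory testing. 500-1,000 cells/well plated 5 hours before dosing; controls were DMSO and 2.3 µM bortezomib.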

[3] = qHTS of pediatric cancer cell lines to identify multiple opportunities for drug repurposing: Primary screen for SJ-GBM2 cells (AID 1347091)
Summary of the method: as §1

[4] = qHTS of pediatric cancer cell lines to identify multiple opportunities for drug repurposing: Primary screen for A673 cells (AID 1347092); also: nearly all actives have a fitted effect of over 45% in size
Summary of the method: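 Cells are plated, rested 5 h, dosed by pintool, incubated 48 h, then lysed with CellTiter-Glo and read by luminescence. DMSO is the neutral control; bortezomib at 2.3 uM final is the positive control.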

[5] = qHTS of pediatric cancer cell lines to identify multiple opportunities for drug repurposing: Primary screen for SK-N-MC cells (AID 1347093)
Summary of the method: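 Metabolically active cells were quantified by ATP-dependent luminescence (CellTiter-Glo, 15 min at room temperature) following 48 h treatment. Cells had been plated at 500-1,000 per well and settled for 5 h beforehand.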

[6] = qHTS of pediatric cancer cell lines to identify multiple opportunities for drug repurposing: Primary screen for BT-37 cells (AID 1347094)
Summary of the method: (§2)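 Readout: CellTiter-Glo luminescence, 48 h treatment. Controls DMSO (neutral) and bortezomib 2.3 µM final (positive). Potency and efficacy taken from primary-screen concentration-response curves.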

[7] = qHTS of pediatric cancer cell lines to identify multiple opportunities for drug repurposing: Primary screen for NB-EBc1 cells (AID 1347095)
Summary of the method: as §2

[8] = qHTS of pediatric cancer cell lines to identify multiple opportunities for drug repurposing: Primary screen for U-2 OS cells (AID 1347096); also: nearly all actives have a fitted effect of over 50% in size
Summary of the method: (§3)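 Viability after 48 h compound treatment at 37C, 500-1,000 cells/well, read as ATP luminescence with CellTiter-Glo. Primary screens used 11-point (MIPE, 0.78 nM-46 µM) or 8-point (NPC, 0.59 nM-46 µM) final concentrations; follow-up screens used 11-point dilutions.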

[9] = qHTS of pediatric cancer cell lines to identify multiple opportunities for drug repurposing: Primary screen for Saos-2 cells (AID 1347097); also: nearly all actives have a fitted effect of over 40% in size
Summary of the method: as §2

[10] = qHTS of pediatric cancer cell lines to identify multiple opportunities for drug repurposing: Primary screen for SK-N-SH cells (AID 1347098); also: nearly all actives have a fitted effect of over 65% in size
Summary of the method: (§4)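 Cells (500-1,000/well) rested 5 h, then received compounds for 48 h; metabolically active cells were measured by CellTiter-Glo luminescence. Final concentrations spanned up to 46 µM (MIPE, 11-point) or 0.59 nM-46 µM (NPC, 8-point) in primary screens, 11-point in follow-ups.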

[11] = qHTS of pediatric cancer cell lines to identify multiple opportunities for drug repurposing: Primary screen for NB1643 cells (AID 1347099); also: nearly all actives have a fitted effect of over 50% in size
Summary of the method: as §2

[12] = qHTS of pediatric cancer cell lines to identify multiple opportunities for drug repurposing: Primary screen for BT-12 cells (AID 1347101); also: nearly all actives have a fitted effect of over 25% in size
Summary of the method: as §4

[13] = qHTS of pediatric cancer cell lines to identify multiple opportunities for drug repurposing: Primary screen for Rh18 cells (AID 1347102); also: nearly all actives have a fitted effect of over 65% in size
Summary of the method: as §3

[14] = qHTS of pediatric cancer cell lines to identify multiple opportunities for drug repurposing: Primary screen for OHS-50 cells (AID 1347103); also: nearly all actives have a fitted effect of over 40% in size
Summary of the method: as §4

[15] = qHTS of pediatric cancer cell lines to identify multiple opportunities for drug repurposing: Primary screen for RD cells (AID 1347104); also: nearly all actives have a fitted effect of over 55% in size
Summary of the method: as §2

[16] = qHTS of pediatric cancer cell lines to identify multiple opportunities for drug repurposing: Primary screen for MG 63 (6-TG R) cells (AID 1347105); also: nearly all actives have a fitted effect of over 50% in size
Summary of the method: as §2

[17] = qHTS of pediatric cancer cell lines to identify multiple opportunities for drug repurposing: Primary screen for control Hh wild type fibroblast cells (AID 1347106); also: nearly all actives have a fitted effect of over 55% in size
Summary of the method: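 Cells (500-1,000/well) in growth media were settled 5 h at 37 degrees C, then given compounds for 48 h. Viability was read as CellTiter-Glo luminescence. Primary runs used MIPE at 11 points (0.78 nM-46 µM) and NPC at 8 points (0.59 nM-46 µM); follow-ups used 11 points.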

[18] = qHTS of pediatric cancer cell lines to identify multiple opportunities for drug repurposing: Primary screen for LAN-5 cells (AID 1347100)
Summary of the method: as §3

Measured: Potency
Potency is read from the fitted curve at half-maximal effect.

CN(c1ncccc1CNc1nc(Nc2ccc3c(c2)CC(=O)N3)ncc1C(F)(F)F)S(C)(=O)=O
inactive: [8] | [13]
active: [1] 13.1 µM | [2] 18.7 µM | [3] 3.32 µM | [4] 4.69 µM | [5] 2.96 µM | [6] 9.68 µM | [7] 4.69 µM | [9] 6.62 µM | [10] 24.1 µM | [11] 2.35 µM | [12] 10.9 µM | [14] 5.44 µM | [15] 10.5 µM | [16] 9.35 µM | [17] 20.9 µM

Nc1ccn([C@@H]2CS[C@H](CO)O2)c(=O)n1
inactive: all assays above

Cc1cc(N2CCOCC2)cc2[nH]c(-c3c(NC[C@@H](O)c4cccc(Cl)c4)cc[nH]c3=O)nc12
active: [1] 0.739 µM | [2] 0.935 µM | [3] 16.6 µM | [4] 0.296 µM | [5] 0.0118 µM | [6] 24.3 µM | [7] 0.59 µM | [8] 18.7 µM | [9] 0.0833 µM | [10] 0.215 µM | [11] 0.332 µM | [18] 0.296 µM | [12] 24.3 µM | [13] 18.7 µM | [14] 0.0968 µM | [15] 0.59 µM | [16] 2.96 µM

C=CCn1c(=O)c2cnc(Nc3ccc(N4CCN(C)CC4)cc3)nc2n1-c1cccc(C(C)(C)O)n1
active: [1] 2.62 µM | [2] 0.372 µM | [3] 0.166 µM | [4] 0.0743 µM | [5] 0.0833 µM | [6] 0.611 µM | [7] 0.209 µM | [8] 3.72 µM | [9] 1.05 µM | [10] 0.681 µM | [11] 0.187 µM | [18] 0.469 µM | [12] 7.69 µM | [13] 7.43 µM | [14] 0.306 µM | [15] 0.418 µM
inactive: [17]

COc1cc2c(Oc3ccc(-c4cnc(Nc5ccc(F)cc5)n(C)c4=O)cc3F)ccnc2cc1OCCCN1CCOCC1
active: [1] 11.7 µM | [2] 18.7 µM | [3] 0.526 µM | [4] 5.9 µM | [5] 0.833 µM | [6] 24.3 µM | [7] 3.32 µM | [8] 14.8 µM | [9] 2.09 µM | [10] 15.2 µM | [11] 14.8 µM | [18] 1.18 µM | [12] 21.7 µM | [13] 2.64 µM | [14] 0.306 µM | [15] 9.35 µM | [16] 3.72 µM

CC(C)(C)c1cnc(CSc2cnc(NC(=O)C3CCNCC3)s2)o1
active: [1] 1.31 µM | [2] 0.935 µM | [3] 0.187 µM | [4] 0.0469 µM | [5] 0.332 µM | [6] 0.385 µM | [7] 0.935 µM | [9] 0.743 µM | [10] 1.52 µM | [12] 0.432 µM | [14] 0.273 µM

COc1ccc(F)c(F)c1C(=O)c1cnc(NC2CCN(S(C)(=O)=O)CC2)nc1N
active: [1] 5.87 µM | [2] 3.72 µM | [3] 0.743 µM | [4] 1.48 µM | [5] 1.87 µM | [6] 3.43 µM | [7] 0.296 µM | [9] 2.35 µM | [10] 2.71 µM | [12] 3.43 µM | [14] 3.06 µM | [15] 5.26 µM

O=C(O)CCCc1c[nH]c2ccccc12
active: [7] 18.7 µM
not listed: [6] | [11] | [12] | [18]
inactive: all other assays above

CC(C)CC(=O)Nc1n[nH]c2c1CN(C(=O)C1CCN(C)CC1)C2(C)C
active: [1] 5.87 µM | [2] 11.8 µM | [3] 1.48 µM | [4] 0.187 µM | [5] 0.0526 µM | [6] 0.485 µM | [9] 5.26 µM | [12] 2.43 µM | [14] 3.43 µM | [15] 2.35 µM
inactive: [13]

C=CC(=O)Nc1cccc(Oc2nc(Nc3ccc(N4CCN(C)CC4)cc3)ncc2Cl)c1
active: [1] 7.39 µM | [2] 0.935 µM | [3] 1.87 µM | [4] 0.935 µM | [5] 0.469 µM | [6] 21.7 µM | [7] 2.35 µM | [8] 4.69 µM | [10] 3.83 µM | [18] 2.64 µM | [12] 17.2 µM | [13] 3.72 µM | [14] 3.06 µM | [15] 20.9 µM | [16] 7.43 µM | [17] 16.6 µM

COc1cc(C)c(Sc2cnc(NC(=O)c3ccc(CNC(C)C(C)C)cc3)s2)cc1C(=O)N1CCN(C(C)=O)CC1 (stereo not given)
inactive: [8] | [9] | [17]
active: [1] 7.39 µM | [2] 14.8 µM | [3] 18.7 µM | [4] 9.35 µM | [5] 2.09 µM | [7] 18.7 µM | [10] 12.1 µM | [18] 2.64 µM | [12] 24.3 µM | [14] 2.43 µM | [15] 14.8 µM | [16] 11.8 µM
